Source: PubChem (National Center for Advancing Translational Sciences (NCATS))
USP1-UAF1 inh – Inhibitors of USP1/UAF1: Primary Screen; recombinant USP1/UAF1, Ub-Rhodamine cleavage fluorescence; Ubiquitin carboxyl-terminal hydrolase 1 (Homo sapiens), O94782; hit rate 0.23% among 390,000; Potency, µM (top dose mostly 57.1 µM), inactives show at the top dose activity change, negative = inhibition, usual class: inhibitors; further: potency means the concentration at half of the fitted maximal effect; nearly all actives have a fitted effect of over 60% in size
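USP1/UAF1 complex at 1 nM was preincubated with compound for 15 min at room temperature, then Ub-Rho substrate (150nM final) was added. Fluorescence (480/540 nm) was read kinetically, 6 reads every 60 seconds.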
PLK1 PBD block – qHTS for Inhibitors of PLK1-PDB (polo-like kinase 1 - polo-box domain): Primary Screen | AID 720504, 2013 | Potency, µM, for the others: max response, negative = inhibition, actives largely listed as inhibitors | Plk1 PBD binding of FITC phosphopeptide, fluorescence polarization | hit rate 2.8% among 360,000; further: potency means the concentration at half of the fitted maximal effect; series mostly up to about 57 µM; nearly all actives have a fitted effect of over 65% in size
PI5P4K alpha inh – qHTS for Inhibitors of phosphatidylinositol 5-phosphate 4-kinase (PI5P4K). Phosphatidylinositol 5-phosphate 4-kinase type-2 alpha (Homo sapiens), P48426. PI5P4Kalpha enzyme, ADP-Glo luminescence, 60 min; active compounds read low. max response, %. hit rate 1.2% among 330,000. AID 652105, 2013; active means max response of -50% or lower; inconclusive means between -30% and -50%; inactive means -30% or higher; further: value at the top dose of about 77 µM
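Reactions run in 0.038 M HEPES pH 7.4, 0.28 mM EGTA, 0.1% CHAPS and 5% DMSO, with PI5P4Kalpha, substrate, compound and 5 microM ATP final, one hour at room temperature. Readout is ADP-Glo luminescence.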
WRN helicase inh – qHTS for Inhibitors of WRN Helicase | Bifunctional 3'-5' exonuclease/ATP-dependent helicase WRN (Homo sapiens), Q14191 | WRN helicase unwinding, fluorescent forked duplex, kinetic | Potency, µM (highest dose often 114 µM), for inactives: top-dose activity change, negative = inhibition, hits mostly inhibitors | hit rate 0.46% among 360,000 | AID 651768, 2012; further: potency means the concentration at half of the fitted maximal effect; nearly all actives have a fitted effect of over 55% in size
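Kinetic fluorescence helicase assay: unwinding of a quenched forked DNA duplex (100 nM final) with 2 mM ATP final raises red fluorescence (525/598 nm). Compounds sat 15 min at room temperature with 20 nM WRN beforehand.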
USP2a inh – qHTS Assay for Inhibitors of Ubiquitin-specific Protease USP2a Using CHOP2 as the Reporter; AID 463254, 2010; USP2 core, Ub-CHOP2 coupled fluorogenic reporter, 485/531; Potency, µM (highest dose often 38.3 µM), for the others: top-dose activity change, negative = inhibition, most hits filed as inhibitors; Ubiquitin carboxyl-terminal hydrolase 2 (Homo sapiens), O75604; hit rate 0.01% among 330,000;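 further: potency means the concentration at half of the fitted maximal effect; plate controls were DMSO wells for no effect and full inhibition by NEM control for full effect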
Target sequence (O75604 whole entry, looked up): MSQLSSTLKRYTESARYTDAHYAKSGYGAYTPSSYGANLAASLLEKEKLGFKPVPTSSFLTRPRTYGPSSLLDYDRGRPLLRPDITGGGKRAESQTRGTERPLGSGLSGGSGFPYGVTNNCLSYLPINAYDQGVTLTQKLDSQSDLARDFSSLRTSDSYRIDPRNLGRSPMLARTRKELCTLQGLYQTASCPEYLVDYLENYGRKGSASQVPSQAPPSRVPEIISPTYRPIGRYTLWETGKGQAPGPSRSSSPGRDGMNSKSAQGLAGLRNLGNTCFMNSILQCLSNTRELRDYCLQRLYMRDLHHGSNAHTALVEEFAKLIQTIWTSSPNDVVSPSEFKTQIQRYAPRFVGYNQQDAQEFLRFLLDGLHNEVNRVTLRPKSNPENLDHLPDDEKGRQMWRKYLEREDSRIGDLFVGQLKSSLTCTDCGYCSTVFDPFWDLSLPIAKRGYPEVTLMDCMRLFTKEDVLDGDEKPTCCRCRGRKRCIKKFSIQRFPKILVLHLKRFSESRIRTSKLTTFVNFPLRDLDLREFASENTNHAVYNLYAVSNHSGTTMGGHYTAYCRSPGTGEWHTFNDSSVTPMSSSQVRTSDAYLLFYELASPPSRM
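USP2 core (10nM final) preincubated 30min RT with compound in 20mM Tris-HCl pH 8.0, 2mM CaCl2, 2mM beta-mercaptoethanol, 0.05% CHAPS; 25nM Ub-CHOP2 plus 25nM reporter substrate added, fluorescence (Ex485/Em531) read after 60min.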
* marks the source's active call; other numbers are inactive results; ? = inconclusive; . = no result given; ! = not confirmed by another sample; [ ] = dose if it differs, or a comment. Shown are actives, neighbours in structure and some others; about 3.3% of the full set was active somewhere. Unless noted, the call rests on the fitted dose curve; in most records, active means well fitted curve in the direction sought with a large enough effect; inconclusive means small, poorly fitted or top-dose-only effect, or another doubt; inactive means no such curve, though single readings can be large; an effect the other way counts as inactive or inconclusive. Unless noted, on the % scale 0 is the no-effect control and ±100 the full control effect.

SMILES | USP1-UAF1 inh | PLK1 PBD block | PI5P4K alpha inh | WRN helicase inh | USP2a inh
COc1ccc(CCNC(=O)Cc2c(C)c3ccc(O)c(C)c3oc2=O)cc1OC | -26% | . | . | . | .
CSc1ncc(Cl)c(C(=O)C(C#N)c2nc3c(C)cc(C)cc3c(=O)[nH]2)n1 (stereo not given) | ? | 21µM* | . | -35% | 2%
Cc1cc(/C=C2\SC(=S)NC2=O)c(C)n1-c1cccc(O)c1 | -20% | ? | -68* | ? | 6%
Cc1ccccc1C(=O)Nc1scc(-c2ccc(Br)cc2)c1C(=O)O | -22% | 21µM* | ? | ? | .
Cc1ccc(/C=C/C(=O)NCc2ccco2)o1 | . | . | . | . | -2%
C=CCn1c(SCC(=O)Nc2sc3c(c2C#N)CCC(C)C3)nc2cc(C(=O)O)ccc2c1=O (stereo not given) | 24% | ? | -53* | ? | -1%
COc1ccc(Cl)cc1-n1c(N)c(C(N)=O)sc1=S | -16% | 12µM* | . | 0% | 0%
CCOc1ccc(-n2nc(CO)c(C(=O)NCc3cccc(OC)c3)n2)cc1 | -10% | . | . | . | .
Cc1ccccc1C(=O)Nc1cccc(C(=O)OCc2cc(=O)n3c(C)csc3n2)c1 | -13% | . | . | . | .
Cc1snc(SCC(=O)c2ccc(Cl)cc2)c1C#N | -23% | 21µM* | . | 1% | -3%
COc1ccc(NC(=O)c2c(NCc3ccc(OC)c(OC)c3OC)sc3c2CCC3)c(OC)c1 | -18% | . | . | . | .
COc1ccc(Cn2c(SCc3ccc(C(=O)NC(C)C)cc3)nc3cccnc32)cc1 | -26% | . | . | . | .
CCCC1=Nc2cc(C(=O)NC3CCCCC3)ccc2Sc2ccc(C)cc21 | -9% | . | . | . | .
O=C(CCC(=O)c1ccc(F)cc1)Nc1ccccc1Cl | -9% | 27µM* | -4 | 2% | -1%
CCOc1ccc(-c2nnn(CCC#N)n2)cc1OC | ? | 19µM* | ? | 7% | 3%
CCOC(=O)c1cnc(SSc2ncc(C(=O)OCC)c(N)n2)nc1N | 4% | 1.1µM* | -71* | 1% | -1%
COc1ccc(-c2cn3nc(SCC(=O)Nc4cccc(C)c4C)ccc3n2)cc1 | -4% | . | . | . | .
Cc1ccc(CN2CCC(CNC(=O)Nc3c(C)cccc3C)C2)cc1 (stereo not given) | -4% | . | . | . | .
Cc1cc(C)c(CSc2nnc(C)n3c2cc2occc23)c(C)c1 | -22% | . | . | . | .
O=[N+]([O-])c1ccc(N2CCOCC2)c([N+](=O)[O-])c1 | -3% | 0% | 1 | 9% | .
O=C1C=CC(=O)N1c1ccc2c(c1)Cc1cc(F)ccc1-2 | -10% | ? | -18 | -20% | .
COC(=O)c1sccc1NS(=O)(=O)c1ccc(OC)cc1 | -17% | 0% | . | -5% | -1%
COc1ccc(S(=O)(=O)Nc2ccc(O)c3ccccc23)cc1 | ? | 27µM* | -28 | 79µM* | -5%
O=C(CCS(=O)(=O)c1nc(-c2ccc3c(c2)OCO3)cc(C(F)(F)F)n1)Nc1ccc(Br)cc1 | -24% | . | . | . | .
N#Cc1c(-c2cccs2)nc(SCC(=O)c2cccs2)[nH]c1=O | -7% | -19% | -70* | ? | 2%
SMILES | USP1-UAF1 inh | PLK1 PBD block | PI5P4K alpha inh | WRN helicase inh | USP2a inh
CCc1ccc(S(=O)(=O)Nc2ccc3[nH]c(=O)sc3c2)cc1 | 1% | . | . | . | .
COc1ccc2c(c1)c(=O)oc1c(C)c(OC(C)C(=O)NCC3CCC(C(=O)O)CC3)ccc12 (stereo not given) | -24% | 1% | 1 | 1% | -2%
CCOc1ccc2nc3cc(N=Nc4ccc(N)nc4N)ccc3c(N)c2c1 | 16µM* | ? | ? | ? | .
Nc1ccc(C(=O)N/N=C\c2ccc(OC(=O)c3ccccc3Cl)cc2)cc1 | -1% | -14% | -9 | -2% | 3%
CC(C)(C)OC(=O)N1CCC(c2cc(=O)n3[nH]cc(C(=O)Nc4ccc(F)c(Cl)c4)c3n2)CC1 | -3% | 24µM* | 10 | -2% | 3%
COP(=O)(OC)c1ccc(NCc2cc(O)ccc2O)cc1 | ? | ? | -23 | 56µM* | .
CCOC(=O)N1CCN(C(=O)/C=C/c2cccc([N+](=O)[O-])c2)CC1 | 2% | 30µM* | -14 | 6%[57.1 µM] | 3%
Cc1nc(-c2ccc(S(=O)(=O)N3CCN(c4cccc(C)c4C)CC3)cc2)co1 | -14% | 24µM* | 2 | -12% | -6%
Cc1cc(C)cc(NC(=O)C(Cc2ccccc2)NS(=O)(=O)c2ccc3c(c2)CCC(=O)N3)c1 (stereo not given) | -13% | . | . | . | .
Cc1cccc(C(=O)NCCc2nc3ccccc3n2CCC(C)C)c1 | -20% | . | . | . | .
Cc1ccc(CN(Cc2cccn2-c2nnc(N3CCCC3=O)s2)C(=O)Nc2ccccc2Cl)cc1 | -9% | . | . | . | .
CCOC(=O)c1cnc2ccc(C(=O)OC)cc2c1Nc1ccccc1CC | -21% | . | . | . | .
O=C(CN(Cc1ccco1)C(=O)CNS(=O)(=O)c1ccc(Cl)cc1)NCc1ccc(F)cc1 | 0% | 27µM* | -17 | 6% | .
CS(=O)(=O)N(Cc1nnc(-c2cccs2)o1)c1ccc(Cl)cc1F | -4% | 12µM* | -23 | 9% | 3%
CCOc1ccc(OCC)c(NC(=O)Cn2nc(CC)n3c(cc4sccc43)c2=O)c1 | 6% | . | . | . | .
Cc1ccc(Oc2c(C(N)=O)cc([N+](=O)[O-])cc2[N+](=O)[O-])cc1 | 0% | 21µM* | 3 | ? | -1%
CCCCn1c(N)c(N(CCC(C)C)C(=O)c2cc(-c3ccco3)nc3ccccc23)c(=O)[nH]c1=O | -23% | -24% | -70* | -25% | 0%
CC(NC(=O)Cn1nc(C(=O)O)c2ccccc2c1=O)c1ccccc1 (stereo not given) | 1% | 30µM* | -13 | 5% | 4%
CN1CCC2(CC1)C1CN(C)CC=C1C(C#N)=C(N)C2(C#N)C#N (stereo not given) | 28µM*! | ? | -5 | -9% | ?
Cc1ccccc1C(=O)NC1(C(F)(F)F)N=C(c2ccccc2)N(C2CCCCC2)C1=O (stereo not given) | -28% | . | . | . | .
CCOc1ccc(NC(=O)Cn2c(=O)n(Cc3ccco3)c(=O)c3ccc(C(=O)NC4CCCC4)cc32)cc1 | -23% | . | . | . | .
CCC(C(=O)OCC(=O)NC(=O)NC(C)(C)C)c1ccccc1 (stereo not given) | -23% | 27µM* | -17 | -1% | -1%
Cc1ccc2oc(-c3ccc(Cl)c(NC(=O)c4ccc(OC(C)C)cc4)c3)nc2c1 | 10% | . | . | . | .
